# PubChem BioAssay AID1259240 (Keith Lab, Institute of Cancer Science, University of …, 2017)
# A number with no mark means an inactive call. Active and inactive are the calls of the source. Rule as the data show it: active = fold change mostly below about -2 (no sharp cut-off); inactive = mostly above about -1.8.
# Assay: modulation of TERT promoter-driven luciferase – cell-based, luciferase reporter, human, primary screen (AID 1259240)
# Settings: A2780 TERT promoter luciferase reporter, 16 h; at 20 µM, fold versus average of vehicle-only wells
SMILES,fold change,outcome
Cc1cc(NC(=O)CSCc2nc(-c3cccc(Cl)c3)oc2C)no1,1.06,–
CCn1c(Oc2ccccc2)nc2c1c(=O)n(C)c(=O)n2C,-1.53,–
C=CCOc1ccc(/C(O)=C2/C(=O)C(=O)N(CC3CCCO3)C23C(=O)N(C)c2ccccc23)cc1 (stereo not given),-1.41,–
Cc1cccc(-c2nc3s/c(=C4\C(=O)N(C)c5ccccc54)c(=O)n3n2)c1,-1.34,–
Cc1ccc2ccc(C(Nc3ccccn3)c3ccncc3)c(O)c2n1 (stereo not given),-1.62,–
CCOC(=O)c1cc2cc(Cl)ccc2oc1=O,1.32,–
COc1ccc(NC(=O)Nc2ccc3snnc3c2)cc1OC,1.08,–
CCN(CC)C(=O)C1=C(C)Nc2nc3ccccc3n2C1c1ccncc1 (stereo not given),-1.02,–
COC(=O)c1nc2n(n1)C(c1cccc(Br)c1)C1=C(CCCC1=O)N2 (stereo not given),–,inactive
Cc1c(C(=O)N2CC(C)CC(C)C2)sc2ncn(CC(=O)N3CCC(C)CC3)c(=O)c12 (stereo not given),-1.37,–
CCOC(=O)C1CCN(c2c(N3CCC(C(=O)OCC)CC3)c(=O)c2=O)CC1,1.06,–
O=C(CC1(O)C(=O)N(CCc2ccccc2)c2ccc(Cl)cc21)c1ccc(F)cc1 (stereo not given),-1.87,–
C=CCn1c(=N)n(CC(=O)C(C)(C)C)c2ccccc21,-1.1,–
O=C(Cn1ncc2c3ccccc3n(Cc3cccc(Cl)c3)c2c1=O)NCc1cccnc1,-1.25,–
O=C(Cn1c(=O)n(Cc2ccco2)c(=O)c2ccccc21)Nc1ccc(Cl)cc1Cl,-1.13,–
Cc1cc(C(=O)O)ccc1-n1c(C)cc(C=C2C(=O)c3ccccc3C2=O)c1C,-2.23 (active),–
CCOC(=O)Cn1c(=O)oc2cc(S(=O)(=O)NCc3cccs3)ccc21,-1.2,–
COc1ccc(C(=O)CSc2nnc(Cc3cc(=O)[nH]c(=O)[nH]3)n2-c2ccc(Cl)cc2)cc1,-1.34,–
O=C(Cn1c(=O)c2ccccc2n(CC(=O)Nc2ccc(F)cc2F)c1=O)NCc1ccco1,-2.2 (active),–
CC1CCOC2(O1)C(=O)N(CN1CCN(c3cccc(Cl)c3)CC1)c1ccccc12 (stereo not given),-1.15,–

SMILES,fold change,outcome
COc1ccc(OC)c(S(=O)(=O)c2cc3cc(OC)ccc3oc2=O)c1,-1.77,–
CN1C(C(=O)c2ccccc2)=C(OC(=O)c2ccc(F)cc2)c2ccccc2S1(=O)=O,1.16,–
CC(=O)c1ccc2c(c1)c1cc(C(C)=O)ccc1n2C,-1.83,–
O=C(NCCCN1CCCC1)C(=O)Nc1ccc2nc3n(c(=O)c2c1)CCCCC3,1.01,–
CCOC(=O)c1nn(-c2ccc(C)cc2)c(=O)c2c(NC(=O)c3ccc(C)c([N+](=O)[O-])c3)scc12,1.24,–
Cn1c(C(=O)N2CCC(C(=O)NCCc3c[nH]c4ccccc34)CC2)cc2sccc21,-1.05,–
COc1cc2c(c(OC)c1OC)C(c1cccnc1)CC(=O)N2 (stereo not given),-1.07,–
COCCCNc1nc2c(-c3ccccc3)nnn2c2ccccc12,1.02,–
CCNc1nc(C(=O)O)nc(N2CCOCC2)n1,-1.25,–
COc1ccc2cc3c(N)nn(C(=O)c4cncc(Br)c4)c3nc2c1,-1.5,–
c1nc(N2CCOCC2)c2sc3nc(N4CCOCC4)c4c(c3c2n1)CCCC4,-1.09,–
O=c1/c(=C/c2ccco2)sc2nc(-c3ccccc3Br)nn12,1.48,–
CCc1ccc(C2C3=C(CC(C)(C)CC3=O)NC3=C2C(=O)c2ccccc23)cc1 (stereo not given),-2.26 (active),–
O=C(Nc1ccc(F)cc1)C(=O)Nc1ccc2nc3n(c(=O)c2c1)CCCCC3,-1.07,–
Cc1cc(C)cc(N(CC(=O)O)S(=O)(=O)c2ccc3[nH]c(=O)c(=O)[nH]c3c2)c1,1.37,–
COc1ccc(-n2c(C)c(C(C)=O)c3cc(OCC(N)=O)ccc32)cc1,-1.38,–
COc1ccc(NC(=O)c2cnccn2)cc1F,-1.32,–
c1ccc2c(c1)nc(N1CCN(C3CCCCC3)CC1)c1nncn12,1.24,–
O=c1cc(-c2cc(Br)cc3c2OCOC3)oc2ccccc12,-1.26,–
c1ccc(-c2nnc3ccc(NCCCN4CCc5ccccc5C4)nn23)cc1,-1.21,–
